PubChem BioAssay AID686965 (The Scripps Research Institute Molecular Screening Center, 2013)
Calls of active or inactive are those of the source. The rule behind the calls is not given here.

assay: quenching of GFP signal – biochemical, fluorescence, dose response, round 2, artefact control for Rin1-Abl interaction inhibitor project, late-stage follow-up (AID 686965); conditions: GFP fluorescence quenching/inhibition counterscreen

Row | SMILES | IC50
1 | COc1cc(OCc2ccc(F)cc2)ccn1 | > 67.5 µM (inactive)
2 | O=c1cc(OCc2ccccc2)cc[nH]1 | > 67.5 µM (inactive)
3 | COc1cc(OCc2ccccc2)ccn1 | > 67.5 µM (inactive)
4 | Cn1ccc(OCc2ccccc2)cc1=O | > 67.5 µM (inactive)
5 | COc1ccc(COc2cc[nH]c(=O)c2)cc1 | > 67.5 µM (inactive)
6 | COc1ccc(COc2ccnc(OC)c2)cc1 | > 67.5 µM (inactive)
7 | Nc1cc(OCc2ccccc2)ccn1 | > 67.5 µM (inactive)
8 | Cn1ccc(OCc2ccc(F)cc2)cc1=O | > 67.5 µM (inactive)
9 | O=c1cc(OCc2ccc(F)cc2)cc[nH]1 | > 67.5 µM (inactive)
10 | COc1ccc(COc2ccn(C)c(=O)c2)cc1 | > 67.5 µM (inactive)
